This note sets out measurements from PubChem BioAssay.

Structures are written as SMILES. Activity calls are given as the source filed them. The rule behind the calls is not given here.

The subject of the experiment is Aerobactin synthetase IucA (Klebsiella pneumoniae hvKP1). Put plainly: IucA enzyme inhibition, primary screen, biochemical, Spectrum library (AID 1346200).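 Note: 100% = wells without compound and 0% = wells lacking enzyme.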 Conditions: malachite green pyrophosphate, A620, at 8 µM, hits give low values.
As for `Cn1c(=O)[nH]c(=O)c2[nH]cnc21`, the activity remaining was 109% (inactive). Regarding `C/C1=C\CCC(=O)C2CC(C)(C)C2CC1` (stereo not given), the activity remaining was 105% (inactive). As for `COc1ccc(CCC(=O)c2c(O)cc(O[C@@H]3O[C@H](CO)C(O)[C@H](O)C3O[C@@H]3O[C@@H](C)[C@H](O)[C@@H](O)[C@H]3O)cc2O)cc1O` (stereo not given in full), the activity remaining is 109% (inactive). Turning to `COc1c(C)c2c(c(O)c1C/C=C(\C)CCC(=O)O)C(=O)OC2`, the activity remaining was 98.9% (inactive). For the compound `C/C=C(\C)C(=O)O[C@@H]1c2c(ccc3ccc(=O)oc23)OC(C)(C)[C@@H]1OC(C)=O`, the activity remaining is 87% (inactive).
